The values that follow come from PubChem BioAssay (NCATS).

SMILES strings stand for the structures. A number with no mark means an inactive call. Records with an inconclusive call do not appear. Calls of active or inactive are those of the source. Unless noted, calls follow the shape of the dose curve; as a rule, active = well fitted curve in either direction with a large enough effect (not every such curve was filed as active); inconclusive = small, poorly fitted or top-dose-only effect, or another doubt; inactive = flat fitted curve, though single readings scatter.

The target of assay [1] is Lysosomal acid glucosylceramidase (Homo sapiens) (UniProt P04062). Nature of the assay: Glucocerebrosidase-p2 (AID 348; in the data active = potency below about 10 µM; also: potency is read from the fitted curve at half-maximal effect). The following applies: purified GBA, blue fluorogenic substrate, 40 min. In short, it runs like this:
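Normal human glucocerebrosidase (0.2 nM) with blue fluorogenic substrate (80 uM final) in citrate/phosphate pH 5.9 with 10mM sodium taurocholate, 0.01% tween-20; 40 min RT, NaOH/glycine stop; fluorescence Ex 365/Em 440; AC50 from a titration from 0.6 nM upwards.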

Assay [2] in a line: AP1 Signaling Pathway (AID 357). Also: % is scaled to controls: 0 for no effect and ±100 for the full control effect. The following applies: ME-180 AP-1-bla reporter, EGF-induced, beta-lactamase ratio, 5 h; at 7.69 µM (top of the series) unless noted. In short, it runs like this: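 Titration-series screen for positive or negative modulators of EC50 EGF-induced signaling in ME-180 cells carrying an AP-1-driven beta-lactamase reporter. After 5 hours at 37 degrees Celsius, CCF4 460nm/530nm emission ratio gave %Activity; AC50 values derived.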

In assay [3] the target is Cytochrome P450 1A2 (Homo sapiens) (UniProt P05177). The experiment in a line: p450-cyp1a2 (AID 410; calls by dose curve; also: potency is read from the fitted curve at half-maximal effect). The following applies: recombinant CYP1A2, luciferin-ME demethylation, luminescence; series mostly up to 11.4 µM. Put shortly:
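O-Demethylation of luciferin 6' methyl ether by human CYP1A2 is monitored as luciferase luminescence. Substrate sits at Km (100uM); enzyme is 20nM. Values are scaled to 57 uM furafylline as maximal inhibition.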

The nature of assay [4]: NFAT Signaling Pathway (AID 444).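 Also: carbachol stimulus at about its EC50 of 1 µM final; % is scaled to controls: 0 for no effect and ±100 for the full control effect.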 The following applies: Jurkat NFAT-bla M1, carbachol, beta-lactamase ratio, 5 h; at 7.69 µM (top of the series) unless noted. In short, it runs like this: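 Jurkat cells with NFAT-driven β-lactamase reporter and co-expressed M1 receptor, stimulated with carbachol (final 1 uM, ~EC50), compound titration, 5 h at 37 °C. CCF4 loaded 1 h at RT; 460/530 nm ratio gave %activity and AC50.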

The nature of assay [5]: Stat Signaling Pathway (AID 446).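 Also: ME-180 cervical cancer cells given 40 pM IL-6 alongside compound; SIE-controlled beta-lactamase reporter measured as 460/530 nm FRET emission ratio; % is scaled to controls: 0 for no effect and ±100 for the full control effect.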 The following applies: ME-180 SIE beta-lactamase reporter, IL-6 stimulated, 5 h; at 7.69 µM (top of the series) unless noted. Put shortly: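 FRET read-out (405 nm excitation, 460/530 nm emission) of a beta-lactamase reporter under a STAT-inducible element in ME-180 cervical carcinoma cells. Cells with compound receive 40 pM IL-6 for 5 h. Values are normalised to AC90 stimulation and AC90 JAK-inhibitor controls.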

The target in assay [6] is Glucocorticoid receptor (Homo sapiens) (UniProt P04150). Nature of the assay: GR-GFP Redistribution (AID 450;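 active = compounds whose dose series gives a full or clear partial fitted curve of increased nuclear translocation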; also: potency is read from the fitted curve at half-maximal effect). The following applies: U2OS GR-GFP nuclear translocation, laser cytometry, 2 h.
Sequence of Glucocorticoid receptor (Homo sapiens) (P04150 whole entry, looked up, the tested form may be a part): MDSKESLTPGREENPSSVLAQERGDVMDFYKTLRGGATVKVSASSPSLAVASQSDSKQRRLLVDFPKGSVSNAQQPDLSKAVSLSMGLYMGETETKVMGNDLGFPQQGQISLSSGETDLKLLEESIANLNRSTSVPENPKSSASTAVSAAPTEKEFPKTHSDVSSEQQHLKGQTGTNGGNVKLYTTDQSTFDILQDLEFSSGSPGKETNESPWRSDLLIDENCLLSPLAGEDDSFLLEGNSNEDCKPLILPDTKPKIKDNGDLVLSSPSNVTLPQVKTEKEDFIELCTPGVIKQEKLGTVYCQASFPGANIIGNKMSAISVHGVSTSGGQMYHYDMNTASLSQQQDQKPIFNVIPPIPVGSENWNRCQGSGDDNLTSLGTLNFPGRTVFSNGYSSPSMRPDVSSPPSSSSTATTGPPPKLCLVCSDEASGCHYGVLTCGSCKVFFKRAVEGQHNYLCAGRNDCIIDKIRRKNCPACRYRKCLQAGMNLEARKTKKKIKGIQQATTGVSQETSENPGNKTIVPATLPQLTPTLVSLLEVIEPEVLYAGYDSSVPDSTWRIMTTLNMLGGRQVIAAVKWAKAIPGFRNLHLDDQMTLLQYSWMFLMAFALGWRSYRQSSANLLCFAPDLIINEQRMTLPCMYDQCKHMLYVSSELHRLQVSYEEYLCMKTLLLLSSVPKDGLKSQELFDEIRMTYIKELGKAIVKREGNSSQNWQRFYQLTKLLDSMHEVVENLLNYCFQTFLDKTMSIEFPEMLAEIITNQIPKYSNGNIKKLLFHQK
Assay [7] shares this target. Nature of the assay: GR-EFC Redistribution (AID 451; calls by dose curve; also: potency is read from the fitted curve at half-maximal effect). The following applies: CHO-K1 GR-EFC translocation, beta-gal luminescence, 2 h. Put shortly: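 CHO-K1 cells expressing nuclear EA and GR-ED fragments of b-gal; compounds titrated up to 46 uM final, 2 h at 37 C. GR nuclear translocation read as complemented b-gal luminescence after 1 h RT detection.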
Assay [8] has as its target Mitogen-activated protein kinase 10 (Mus musculus) (UniProt Q61831). Nature of the assay: JNK3 AlphaScreen Assay (AID 530).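 Also: kinase came from lysate of stimulated human HepG2 cells; signal reports phosphorylation of biotinylated GST-cJun 1-79 at Ser73 with 10 µM ATP; % is scaled to controls: 0 for no effect and ±100 for the full control effect.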 The following applies: JNK3 lysate, c-Jun phosphorylation; series mostly up to 11.4 µM. In short, it runs like this:
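Activity was read by AlphaScreen after JNK3-containing HepG2 lysate (cytokine pre-activated) phosphorylated biotinylated GST-cJun with 10 uM ATP at room temperature. Phospho-Ser73 cJun antibody with Protein-A acceptor beads provided detection.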
For orientation: Bead proximity is the source of the signal in Alpha formats.

The target of assay [9] is 3',5'-cyclic-AMP phosphodiesterase 4B (Homo sapiens) (UniProt Q07343). Nature of the assay: qHTS Assay for Inhibitors of PDE-IV (AID 607; active = well fitted activation curve with a large enough effect in the main read-out, with a control signal flat, not every such curve was filed as active; also: % of control where 0% means no effect). The following applies: HEK293 ACTOne CNG channel cells, membrane potential fluorescence; series mostly up to 22.9 µM. Put shortly: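 Cell-based read-out of cAMP via a modified cyclic nucleotide-gated channel and membrane potential dye (535/590 nm) in HEK293 cells expressing PDE4 endogenously. Compounds tested up to 22.9 uM final; 100 uM RO 20-1724 reference.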
Sequence of 3',5'-cyclic-AMP phosphodiesterase 4B (Homo sapiens) (Q07343 whole entry, looked up): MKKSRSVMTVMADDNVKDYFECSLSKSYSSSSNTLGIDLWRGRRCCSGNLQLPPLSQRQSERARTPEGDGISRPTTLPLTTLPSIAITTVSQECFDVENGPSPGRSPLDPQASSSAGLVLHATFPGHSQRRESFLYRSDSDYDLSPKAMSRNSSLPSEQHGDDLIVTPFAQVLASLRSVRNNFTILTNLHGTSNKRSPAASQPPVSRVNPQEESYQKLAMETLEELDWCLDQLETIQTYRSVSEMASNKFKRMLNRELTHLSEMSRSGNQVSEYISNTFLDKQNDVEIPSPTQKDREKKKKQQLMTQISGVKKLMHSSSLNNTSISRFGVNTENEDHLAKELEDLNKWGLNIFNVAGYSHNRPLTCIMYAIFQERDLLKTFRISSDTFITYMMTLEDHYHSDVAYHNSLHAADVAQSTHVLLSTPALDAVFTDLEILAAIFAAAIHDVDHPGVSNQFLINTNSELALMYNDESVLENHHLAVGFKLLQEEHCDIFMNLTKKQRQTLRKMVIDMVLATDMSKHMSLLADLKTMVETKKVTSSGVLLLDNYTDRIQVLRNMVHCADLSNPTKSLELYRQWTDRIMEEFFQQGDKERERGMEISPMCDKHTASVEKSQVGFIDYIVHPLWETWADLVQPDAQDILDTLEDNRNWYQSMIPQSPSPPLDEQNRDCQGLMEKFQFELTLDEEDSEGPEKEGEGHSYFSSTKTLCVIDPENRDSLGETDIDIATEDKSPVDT

The target of assay [10] is Cytochrome P450 2D6 (Homo sapiens) (UniProt P10635). The experiment in a line: qHTS Assay for Inhibitors and Substrates of Cytochrome P450 2D6 (AID 891; active = well fitted curve in the direction sought with a large enough effect; an effect the other way counts as inactive or inconclusive; also: nearly all actives have a fitted effect of over 60% in size; also: potency is read from the fitted curve at half-maximal effect). The following applies: recombinant CYP2D6, luciferin-ME EGE luminescence; series mostly up to 11.4 µM. In short, it runs like this:
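Luminescent read-out of luciferin formed by 5 nM human CYP2D6 demethylating 30 uM Luciferin-ME EGE (Km level) over 60 min at room temperature after NADPH regeneration addition. Data normalized to full inhibition by 1.43 uM quinidine.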

The target of assay [11] is Cytochrome P450 3A4 (Homo sapiens) (UniProt P08684). Nature of the assay: qHTS Assay for Activators of Cytochrome P450 3A4 (AID 885; active = well fitted curve in the direction sought with a large enough effect; an effect the other way counts as inactive or inconclusive; also: nearly all actives have a fitted effect of over 65% in size). The following applies: recombinant CYP3A4, Luciferin-PPXE luminescence, 60 min; series mostly up to 11.4 µM. Put shortly:
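Luminescent readout of luciferin formed from 25 uM Luciferin-PPXE (KM level) by 20 nM CYP3A4 in 200 mM KPO4, with 60 min NADPH-driven reaction at room temperature after 10 min compound exposure. Ketoconazole (57 uM) defined 100% inhibition.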

A short description of assay [12]: qHTS Assay for Identification of Small Molecule Agonists for Hypoxia Response Element Signaling Pathway (AID 914; active = well fitted activation curve with a large enough effect in the signal ratio, with a control signal flat, not every such curve was filed as active; the % refers to the signal ratio; also: % of control where 0% means no effect). The following applies: ME-180 (cervical carcinoma) HRE-bla reporter, beta-lactamase ratio, CoCl2, 17 h; activation: stronger effect = higher value. Put shortly:
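qHTS titration; ME-180 HRE-bla cells; EC50 CoCl2 co-treatment, 17 h at 37 degrees Celsius; CCF4 dye, ex 405nm, em 460nm and 530nm; %Activity from ratio; AC50.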
In general terms: Quantitative high-throughput screening tests each substance at several concentrations.

Assay [13] has as its target Cytochrome P450 2C19 (Homo sapiens) (UniProt P33261). Nature of the assay: qHTS Assay for Inhibitors and Substrates of Cytochrome P450 2C19 (AID 899; active = well fitted curve in the direction sought with a large enough effect; an effect the other way counts as inactive or inconclusive; also: potency is read from the fitted curve at half-maximal effect; nearly all actives have a fitted effect of over 60% in size). The following applies: recombinant CYP2C19, luciferin-H EGE luminescence; series mostly up to 11.4 µM. In short, it runs like this: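 Luminescent read-out of luciferin formed from Luciferin-H EGE (10uM, equal to KM). Enzyme 5nM in 50mM KPO4; compound added, 10 min at 37C, then NADPH regenerating system for 60 min at 37C. Full inhibition defined by 57uM ketoconazole.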

Sequence of Lysosomal acid glucosylceramidase (Homo sapiens) (P04062 whole entry, looked up): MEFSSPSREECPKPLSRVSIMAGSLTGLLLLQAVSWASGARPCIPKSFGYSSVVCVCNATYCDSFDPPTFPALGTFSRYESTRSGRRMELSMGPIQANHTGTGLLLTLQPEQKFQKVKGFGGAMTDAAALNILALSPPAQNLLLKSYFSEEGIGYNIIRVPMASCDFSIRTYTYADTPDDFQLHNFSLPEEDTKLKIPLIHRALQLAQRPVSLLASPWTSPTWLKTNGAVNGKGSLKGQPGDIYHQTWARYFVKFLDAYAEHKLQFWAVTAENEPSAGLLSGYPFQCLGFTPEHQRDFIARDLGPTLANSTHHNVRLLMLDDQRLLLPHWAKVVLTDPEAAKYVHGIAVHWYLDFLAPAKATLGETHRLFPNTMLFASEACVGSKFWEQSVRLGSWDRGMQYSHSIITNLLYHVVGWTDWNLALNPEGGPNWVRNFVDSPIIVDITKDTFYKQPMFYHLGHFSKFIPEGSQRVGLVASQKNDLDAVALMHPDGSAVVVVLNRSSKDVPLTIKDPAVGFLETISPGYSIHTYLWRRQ
Sequence of Cytochrome P450 2D6 (Homo sapiens) (P10635 whole entry, looked up): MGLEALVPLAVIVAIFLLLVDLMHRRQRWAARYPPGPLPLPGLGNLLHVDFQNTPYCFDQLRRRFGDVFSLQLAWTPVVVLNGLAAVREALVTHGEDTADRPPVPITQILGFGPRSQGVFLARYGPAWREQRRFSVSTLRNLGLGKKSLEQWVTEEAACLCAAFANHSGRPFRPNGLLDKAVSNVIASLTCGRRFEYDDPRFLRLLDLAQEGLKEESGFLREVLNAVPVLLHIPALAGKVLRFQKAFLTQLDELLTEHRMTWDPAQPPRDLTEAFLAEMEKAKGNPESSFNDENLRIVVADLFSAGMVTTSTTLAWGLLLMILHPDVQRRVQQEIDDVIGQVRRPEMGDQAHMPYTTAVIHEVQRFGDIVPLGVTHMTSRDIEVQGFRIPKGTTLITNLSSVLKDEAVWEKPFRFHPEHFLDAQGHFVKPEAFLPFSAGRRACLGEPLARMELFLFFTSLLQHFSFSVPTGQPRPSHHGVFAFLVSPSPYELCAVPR
Sequence of Cytochrome P450 1A2 (Homo sapiens) (P05177 whole entry, looked up): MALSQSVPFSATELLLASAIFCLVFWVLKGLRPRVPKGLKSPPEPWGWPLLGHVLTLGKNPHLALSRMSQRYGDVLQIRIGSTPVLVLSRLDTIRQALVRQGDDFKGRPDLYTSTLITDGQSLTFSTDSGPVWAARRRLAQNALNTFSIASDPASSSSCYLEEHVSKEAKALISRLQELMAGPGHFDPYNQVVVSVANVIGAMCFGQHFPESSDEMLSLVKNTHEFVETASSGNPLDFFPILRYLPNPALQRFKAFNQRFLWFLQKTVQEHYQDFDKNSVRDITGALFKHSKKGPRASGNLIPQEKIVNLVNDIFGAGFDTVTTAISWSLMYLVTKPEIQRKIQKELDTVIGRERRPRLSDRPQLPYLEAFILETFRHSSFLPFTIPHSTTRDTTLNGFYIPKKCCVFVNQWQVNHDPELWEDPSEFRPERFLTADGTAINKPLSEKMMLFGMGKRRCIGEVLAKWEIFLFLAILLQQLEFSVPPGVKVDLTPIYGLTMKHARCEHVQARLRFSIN
Sequence of Cytochrome P450 3A4 (Homo sapiens) (P08684 whole entry, looked up): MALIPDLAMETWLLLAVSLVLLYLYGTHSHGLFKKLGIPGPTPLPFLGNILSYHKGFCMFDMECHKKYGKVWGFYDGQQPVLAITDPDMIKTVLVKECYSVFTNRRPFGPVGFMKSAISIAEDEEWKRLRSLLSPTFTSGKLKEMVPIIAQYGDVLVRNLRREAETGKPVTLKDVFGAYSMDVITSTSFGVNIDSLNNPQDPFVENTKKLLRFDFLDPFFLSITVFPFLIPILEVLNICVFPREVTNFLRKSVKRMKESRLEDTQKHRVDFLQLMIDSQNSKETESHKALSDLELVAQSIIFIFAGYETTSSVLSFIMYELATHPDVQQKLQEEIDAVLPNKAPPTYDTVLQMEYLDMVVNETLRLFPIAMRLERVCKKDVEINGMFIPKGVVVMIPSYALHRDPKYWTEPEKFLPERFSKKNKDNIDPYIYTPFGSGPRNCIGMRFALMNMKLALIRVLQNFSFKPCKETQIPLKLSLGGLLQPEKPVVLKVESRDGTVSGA
Sequence of Cytochrome P450 2C19 (Homo sapiens) (P33261 whole entry, looked up): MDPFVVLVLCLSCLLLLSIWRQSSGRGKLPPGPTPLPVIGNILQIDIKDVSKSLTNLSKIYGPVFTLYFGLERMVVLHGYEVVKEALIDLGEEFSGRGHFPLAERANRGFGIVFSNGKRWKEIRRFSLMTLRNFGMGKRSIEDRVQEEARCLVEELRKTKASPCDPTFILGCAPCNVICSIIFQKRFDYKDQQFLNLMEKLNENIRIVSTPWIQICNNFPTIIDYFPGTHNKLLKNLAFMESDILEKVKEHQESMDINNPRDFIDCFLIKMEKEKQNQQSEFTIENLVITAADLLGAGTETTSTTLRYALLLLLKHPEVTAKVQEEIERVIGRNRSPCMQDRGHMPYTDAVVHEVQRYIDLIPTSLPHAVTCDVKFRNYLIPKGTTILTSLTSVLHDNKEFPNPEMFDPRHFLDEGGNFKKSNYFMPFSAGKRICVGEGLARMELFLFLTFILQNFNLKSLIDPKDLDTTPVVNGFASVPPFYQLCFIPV

Take `O=C(O)c1ccc(/C=N\N=C2c3ccccc3-c3ccccc32)cc1`: the Potency in assay [1] is over 11.4 µM; in assay [3], 0.126 µM (active); in [6], over 46 µM; in assay [7], over 9.22 µM. Further, the activity change, negative = inhibition was -12.4% in [2] and -25.2% in assay [4]. In assay [5], the activity, negative = inhibition was -6.87%. Besides, the Potency result in assay [8], in [9] and in assay [10] was “inactive” each time.
Consider `O=C1NC(=O)[C@@](Cc2ccccc2)(c2cccnc2)N1`, for which the figures for the Potency in [1], in assay [6] and in assay [7] were over 11.4 µM, over 46 µM and over 9.22 µM, respectively. For the same molecule, the activity change, negative = inhibition was -12.7% in assay [2], -17.1% [at 2.29 µM] in assay [3] and 9.84% in assay [4]. Further, the activity, negative = inhibition in assay [5] is -7.87%. Also, the Potency result in [8], in [9] and in assay [11] was “inactive” throughout. In addition, in [12], the activation was 5.55%.
For the molecule `O=C(O)c1cc2ccccc2c(S(=O)(=O)O)c1O`, the results for the Potency in [1], in assay [6] and in assay [7] were over 11.4 µM, over 46 µM and over 9.22 µM, respectively. Besides, the activity change, negative = inhibition in assay [2] is 2.94%; in assay [4], 7.56%. Further, the Potency result in assay [3], in assay [8], in [9] and in [10] was “inactive” each time. Besides, the activity, negative = inhibition in assay [5] was 3.56%.
With `C[C@]12CC[C@H]3c4ccc(O)cc4CC[C@@H]3[C@H]1C/C(=N/O)[C@H]2O`, the Potency in assay [1] is over 11.4 µM; in assay [6], over 46 µM; in assay [7] it was over 9.22 µM. Besides, the activity change, negative = inhibition in assay [2] was -6.54%; in [4], 3.7%. Moreover, the Potency entry in assay [3], in assay [8], in assay [9] and in assay [10] was “inactive” throughout. In assay [5], the activity, negative = inhibition is 1.89%.
For `CC1=NCC[N@@+]1(CCc1ccccc1)Cc1ccccc1`, the Potency in assay [1] is over 11.4 µM; in assay [6] it was over 46 µM; in assay [7] it was over 9.22 µM; in assay [10], 0.0501 µM (active). Also, the activity change, negative = inhibition in [2] is -5.92%; in [4], -20.4%. Besides, the Potency result in [3], in assay [8] and in assay [9] was “inactive” throughout. In addition, in assay [5], the activity, negative = inhibition is 11.6%.
Regarding `C(/C=C\c1ccccc1)=Nc1ccc2c(c1)Cc1ccccc1-2`, the Potency in [1] is over 11.4 µM; in assay [3], 0.398 µM (active); in [6] it was over 46 µM; in [7], over 9.22 µM; in [13] it was 3.98 µM (active). For the same molecule, the activity change, negative = inhibition in assay [2] is -2.87%; in [4] it was -3.9%. The activity, negative = inhibition in assay [5] was 7.01%. Moreover, the Potency entry in [8], in assay [9] and in [11] was “inactive” throughout.
Consider `c1ccc2c(CN3CCN(Cc4c[nH]c5ccccc45)CC3)c[nH]c2c1`, for which the Potency in [1] was over 11.4 µM; in assay [6] it was over 46 µM; in assay [7], over 9.22 µM; in assay [10], 2.51 µM (active). Also, the activity change, negative = inhibition in assay [2] is -5.4%; in assay [3], -18.1% [at 2.29 µM]; in assay [4] it was 5.24%. Also, in assay [5], the activity, negative = inhibition is 5.49%. Besides, the Potency result in [8] and in assay [9] was “inactive” each time.
